From article PMC7862700, “An all-to-all approach to the identification of sequence-specific readers for epigenetic DNA modifications on cytosine”

Tests used:
Experiment in all cases: DAPPL (digital affinity profiling via proximity ligation, sequencing); 10 mM Tris-HCl pH 7.5, 50 mM NaCl, 1 mM DTT, 4% glycerol, room temperature, 30 min; GST-TFs on glutathione beads, 16-mer random dsDNA library, 0.1% formaldehyde crosslink after washing; high values mean tight binding
[1] = target: T1, FEV (Homo sapiens, UniProt Q99581 1-238); settings: protein: recombinant; tags: N-terminal GST; dsDNA, one strand shown
T1 sequence: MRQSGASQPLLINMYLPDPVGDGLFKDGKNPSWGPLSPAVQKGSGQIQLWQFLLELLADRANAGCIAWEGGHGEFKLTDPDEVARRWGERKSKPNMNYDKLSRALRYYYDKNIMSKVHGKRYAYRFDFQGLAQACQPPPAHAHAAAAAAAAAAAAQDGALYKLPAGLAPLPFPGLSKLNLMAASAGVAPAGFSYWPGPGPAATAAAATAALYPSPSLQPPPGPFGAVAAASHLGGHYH
Method in brief: (§1)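 Binding signal is each hexamer's read frequency for a factor divided by its frequency in the tag-only sample. The factors were GST-fused human transcription factors from yeast, captured on glutathione beads, DNA-barcoded and pooled with that sample. Pools were incubated with 200 nmole of a random double-stranded 16-mer DNA library in Tris/NaCl/DTT/glycerol buffer at room temperature for 30 min, then washed, crosslinked with 0.1% formaldehyde, proximity-ligated with BsaI/T4 ligase (1 h, 37 °C), PCR-amplified and sequenced on an Illumina NextSeq500.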

[2] = target: ETV5 (Homo sapiens, UniProt P41161 1-510); settings: protein: recombinant; tags: N-terminal GST; dsDNA, one strand shown
Method in brief: as §1

[3] = target: HSF1 (Homo sapiens, UniProt Q00613 1-529); settings: protein: recombinant; tags: N-terminal GST; chain copies: 3; dsDNA, one strand shown
Method in brief: as §1

[4] = target: T2, SPIC (Homo sapiens, UniProt Q8N5J4 1-248); settings: protein: recombinant; tags: N-terminal GST; dsDNA, one strand shown
T2 sequence: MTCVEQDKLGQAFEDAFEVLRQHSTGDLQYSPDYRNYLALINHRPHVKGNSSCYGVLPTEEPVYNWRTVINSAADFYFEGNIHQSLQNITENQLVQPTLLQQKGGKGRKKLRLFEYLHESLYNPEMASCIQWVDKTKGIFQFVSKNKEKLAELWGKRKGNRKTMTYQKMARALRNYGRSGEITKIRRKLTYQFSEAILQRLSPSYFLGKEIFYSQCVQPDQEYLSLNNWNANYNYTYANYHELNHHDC
Method in brief: as §1

[5] = target: ELF4 (Homo sapiens, UniProt Q99607 1-663); settings: protein: recombinant; tags: N-terminal GST; dsDNA, one strand shown
Method in brief: as §1

[6] = target: T3, ELK4 (Homo sapiens, UniProt P28324-2 1-405); settings: protein: recombinant; tags: N-terminal GST; dsDNA, one strand shown
T3 sequence: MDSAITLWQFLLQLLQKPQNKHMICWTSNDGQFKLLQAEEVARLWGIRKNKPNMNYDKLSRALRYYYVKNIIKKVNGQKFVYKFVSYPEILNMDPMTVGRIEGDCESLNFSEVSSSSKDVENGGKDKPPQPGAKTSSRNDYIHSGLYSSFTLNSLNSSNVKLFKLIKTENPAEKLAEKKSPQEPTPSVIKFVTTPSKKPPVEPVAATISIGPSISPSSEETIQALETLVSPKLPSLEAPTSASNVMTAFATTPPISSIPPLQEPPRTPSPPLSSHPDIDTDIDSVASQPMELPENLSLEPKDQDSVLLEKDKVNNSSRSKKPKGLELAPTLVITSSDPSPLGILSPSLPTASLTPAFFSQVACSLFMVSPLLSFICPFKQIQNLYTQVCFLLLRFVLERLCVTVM
Method in brief: as §1

[7] = target: T4, ETV2 (Homo sapiens, UniProt O00321 1-342); settings: protein: recombinant; tags: N-terminal GST; dsDNA, one strand shown
T4 sequence: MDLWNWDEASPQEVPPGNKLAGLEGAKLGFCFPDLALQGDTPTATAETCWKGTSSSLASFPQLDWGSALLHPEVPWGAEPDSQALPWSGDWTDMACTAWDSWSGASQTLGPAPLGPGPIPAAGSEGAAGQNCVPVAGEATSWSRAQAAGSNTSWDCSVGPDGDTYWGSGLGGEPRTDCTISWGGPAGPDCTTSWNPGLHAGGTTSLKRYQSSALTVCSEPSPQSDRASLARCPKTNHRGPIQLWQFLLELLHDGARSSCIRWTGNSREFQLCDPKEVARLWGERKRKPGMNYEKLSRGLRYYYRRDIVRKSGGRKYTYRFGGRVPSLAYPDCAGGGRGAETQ
Method in brief: as §1

[8] = target: CRX (Homo sapiens, UniProt O43186 1-299); settings: protein: recombinant; tags: N-terminal GST; dsDNA, one strand shown
Method in brief: as §1

[9] = target: ETV1 (Homo sapiens, UniProt P50549 1-477); settings: protein: recombinant; tags: N-terminal GST; dsDNA, one strand shown
Method in brief: as §1

[10] = target: T5, ERF (Homo sapiens, UniProt P50548 1-548); settings: protein: recombinant; tags: N-terminal GST; dsDNA, one strand shown
T5 sequence: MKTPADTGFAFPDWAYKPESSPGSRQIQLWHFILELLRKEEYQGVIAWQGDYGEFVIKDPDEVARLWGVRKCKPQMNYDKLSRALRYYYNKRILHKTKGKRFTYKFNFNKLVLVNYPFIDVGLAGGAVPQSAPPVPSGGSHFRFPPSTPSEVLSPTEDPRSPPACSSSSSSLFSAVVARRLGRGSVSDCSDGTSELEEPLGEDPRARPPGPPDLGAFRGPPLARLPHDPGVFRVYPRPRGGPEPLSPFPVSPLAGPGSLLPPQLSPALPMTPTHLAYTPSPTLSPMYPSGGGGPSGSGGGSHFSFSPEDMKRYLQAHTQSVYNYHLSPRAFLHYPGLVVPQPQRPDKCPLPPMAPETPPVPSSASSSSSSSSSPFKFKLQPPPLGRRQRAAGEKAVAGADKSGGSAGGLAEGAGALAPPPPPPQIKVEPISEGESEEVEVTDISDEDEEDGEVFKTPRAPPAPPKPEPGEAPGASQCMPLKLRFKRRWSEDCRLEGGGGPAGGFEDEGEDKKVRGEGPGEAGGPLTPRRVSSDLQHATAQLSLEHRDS
Method in brief: as §1

[11] = target: T6, ETV3L (Homo sapiens, UniProt Q6ZN32 1-361); settings: protein: recombinant; tags: N-terminal GST; dsDNA, one strand shown
T6 sequence: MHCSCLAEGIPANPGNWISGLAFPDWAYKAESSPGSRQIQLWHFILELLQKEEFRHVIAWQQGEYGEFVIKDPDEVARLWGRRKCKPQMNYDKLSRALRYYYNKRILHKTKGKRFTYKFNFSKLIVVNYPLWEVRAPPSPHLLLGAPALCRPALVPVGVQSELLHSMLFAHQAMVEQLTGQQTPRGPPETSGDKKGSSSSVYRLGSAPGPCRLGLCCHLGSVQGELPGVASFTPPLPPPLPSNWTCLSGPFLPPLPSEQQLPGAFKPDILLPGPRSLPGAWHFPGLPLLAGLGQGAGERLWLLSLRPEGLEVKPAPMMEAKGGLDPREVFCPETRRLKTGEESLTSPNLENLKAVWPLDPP
Method in brief: as §1

[12] = target: T7, ETS2 (Homo sapiens, UniProt P15036 1-469); settings: protein: recombinant; tags: N-terminal GST; dsDNA, one strand shown
T7 sequence: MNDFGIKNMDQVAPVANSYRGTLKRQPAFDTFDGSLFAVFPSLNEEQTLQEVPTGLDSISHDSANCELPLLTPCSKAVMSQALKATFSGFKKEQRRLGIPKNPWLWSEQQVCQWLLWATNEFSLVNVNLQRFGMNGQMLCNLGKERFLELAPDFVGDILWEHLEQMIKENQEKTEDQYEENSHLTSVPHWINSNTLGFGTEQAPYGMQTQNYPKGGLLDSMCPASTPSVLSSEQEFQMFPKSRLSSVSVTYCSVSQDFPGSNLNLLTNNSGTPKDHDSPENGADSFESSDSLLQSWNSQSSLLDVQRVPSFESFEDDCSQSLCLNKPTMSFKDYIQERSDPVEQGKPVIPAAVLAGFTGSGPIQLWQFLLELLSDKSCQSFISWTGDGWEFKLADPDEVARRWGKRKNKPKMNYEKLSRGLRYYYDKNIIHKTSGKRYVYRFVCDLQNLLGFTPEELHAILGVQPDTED
Method in brief: as §1

[13] = target: T8, SPDEF (Homo sapiens, UniProt O95238 1-335); settings: protein: recombinant; tags: N-terminal GST; dsDNA, one strand shown
T8 sequence: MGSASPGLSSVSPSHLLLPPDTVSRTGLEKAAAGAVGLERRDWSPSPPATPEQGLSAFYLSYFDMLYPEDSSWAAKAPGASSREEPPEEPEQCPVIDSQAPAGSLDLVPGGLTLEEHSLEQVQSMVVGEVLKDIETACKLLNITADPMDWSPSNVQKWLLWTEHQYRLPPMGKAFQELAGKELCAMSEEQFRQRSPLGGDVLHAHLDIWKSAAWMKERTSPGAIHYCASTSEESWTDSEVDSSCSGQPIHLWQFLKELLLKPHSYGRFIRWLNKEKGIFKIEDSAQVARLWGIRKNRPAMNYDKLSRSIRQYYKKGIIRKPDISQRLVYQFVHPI
Method in brief: as §1

[14] = target: T9, ETV7 (Homo sapiens, UniProt Q9Y603 1-341); settings: protein: recombinant; tags: N-terminal GST; dsDNA, one strand shown
T9 sequence: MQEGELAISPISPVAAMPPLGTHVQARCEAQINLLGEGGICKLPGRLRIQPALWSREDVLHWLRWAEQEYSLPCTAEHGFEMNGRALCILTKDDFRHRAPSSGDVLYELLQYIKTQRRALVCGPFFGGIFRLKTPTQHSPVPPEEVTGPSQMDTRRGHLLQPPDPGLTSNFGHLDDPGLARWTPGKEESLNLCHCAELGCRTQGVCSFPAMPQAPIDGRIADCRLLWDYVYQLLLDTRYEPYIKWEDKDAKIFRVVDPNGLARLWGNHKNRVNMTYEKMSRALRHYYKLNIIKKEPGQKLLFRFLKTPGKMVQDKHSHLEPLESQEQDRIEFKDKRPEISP
Method in brief: as §1

[15] = target: T10, ELF5 (Homo sapiens, UniProt Q9UKW6-2 1-255); settings: protein: recombinant; tags: N-terminal GST; dsDNA, one strand shown
T10 sequence: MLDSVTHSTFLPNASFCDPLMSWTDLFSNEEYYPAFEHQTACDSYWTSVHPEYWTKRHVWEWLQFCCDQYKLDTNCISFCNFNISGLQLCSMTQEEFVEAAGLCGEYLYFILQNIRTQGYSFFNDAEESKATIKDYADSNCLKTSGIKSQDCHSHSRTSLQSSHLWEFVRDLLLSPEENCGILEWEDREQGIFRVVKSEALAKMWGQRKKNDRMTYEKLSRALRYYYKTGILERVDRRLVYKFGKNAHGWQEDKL
Method in brief: as §1

[16] = target: T11, ETV3 (Homo sapiens, UniProt P41162-2 1-143); settings: protein: recombinant; tags: N-terminal GST; dsDNA, one strand shown
T11 sequence: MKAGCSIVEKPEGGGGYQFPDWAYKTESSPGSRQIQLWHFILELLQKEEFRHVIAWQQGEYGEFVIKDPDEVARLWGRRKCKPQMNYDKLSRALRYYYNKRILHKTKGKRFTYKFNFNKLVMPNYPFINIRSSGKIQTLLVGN
Method in brief: as §1

[17] = target: ETV6 (Homo sapiens, UniProt P41212 1-452); settings: protein: recombinant; tags: N-terminal GST; dsDNA, one strand shown
Method in brief: as §1

Chain of ETV6 (P41212 whole entry): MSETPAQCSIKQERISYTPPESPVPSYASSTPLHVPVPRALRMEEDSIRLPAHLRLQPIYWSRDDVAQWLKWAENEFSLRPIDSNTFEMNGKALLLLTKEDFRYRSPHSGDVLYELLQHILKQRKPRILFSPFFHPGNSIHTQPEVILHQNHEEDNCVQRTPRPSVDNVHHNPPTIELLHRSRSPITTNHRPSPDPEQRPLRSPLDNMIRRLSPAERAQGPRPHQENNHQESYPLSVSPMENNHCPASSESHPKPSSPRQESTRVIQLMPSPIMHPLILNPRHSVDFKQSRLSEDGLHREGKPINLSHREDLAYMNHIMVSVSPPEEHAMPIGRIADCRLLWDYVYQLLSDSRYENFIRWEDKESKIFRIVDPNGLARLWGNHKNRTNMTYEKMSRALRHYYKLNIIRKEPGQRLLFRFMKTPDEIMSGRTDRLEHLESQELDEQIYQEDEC
Chain of ETV5 (P41161 whole entry): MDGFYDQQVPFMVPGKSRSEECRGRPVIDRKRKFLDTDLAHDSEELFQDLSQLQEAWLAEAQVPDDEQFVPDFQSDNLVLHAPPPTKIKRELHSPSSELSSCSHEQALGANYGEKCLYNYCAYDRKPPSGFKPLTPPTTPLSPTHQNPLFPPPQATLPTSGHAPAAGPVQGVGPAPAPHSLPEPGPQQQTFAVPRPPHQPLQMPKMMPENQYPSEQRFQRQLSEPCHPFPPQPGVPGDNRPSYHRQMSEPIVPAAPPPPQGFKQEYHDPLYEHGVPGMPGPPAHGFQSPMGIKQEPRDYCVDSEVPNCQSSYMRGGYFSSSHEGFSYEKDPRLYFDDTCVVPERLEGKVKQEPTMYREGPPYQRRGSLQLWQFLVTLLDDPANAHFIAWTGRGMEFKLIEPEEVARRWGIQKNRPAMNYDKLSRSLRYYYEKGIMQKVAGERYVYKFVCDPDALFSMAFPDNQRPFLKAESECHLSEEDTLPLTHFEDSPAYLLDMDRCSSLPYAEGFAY
Chain of ELF4 (Q99607 whole entry): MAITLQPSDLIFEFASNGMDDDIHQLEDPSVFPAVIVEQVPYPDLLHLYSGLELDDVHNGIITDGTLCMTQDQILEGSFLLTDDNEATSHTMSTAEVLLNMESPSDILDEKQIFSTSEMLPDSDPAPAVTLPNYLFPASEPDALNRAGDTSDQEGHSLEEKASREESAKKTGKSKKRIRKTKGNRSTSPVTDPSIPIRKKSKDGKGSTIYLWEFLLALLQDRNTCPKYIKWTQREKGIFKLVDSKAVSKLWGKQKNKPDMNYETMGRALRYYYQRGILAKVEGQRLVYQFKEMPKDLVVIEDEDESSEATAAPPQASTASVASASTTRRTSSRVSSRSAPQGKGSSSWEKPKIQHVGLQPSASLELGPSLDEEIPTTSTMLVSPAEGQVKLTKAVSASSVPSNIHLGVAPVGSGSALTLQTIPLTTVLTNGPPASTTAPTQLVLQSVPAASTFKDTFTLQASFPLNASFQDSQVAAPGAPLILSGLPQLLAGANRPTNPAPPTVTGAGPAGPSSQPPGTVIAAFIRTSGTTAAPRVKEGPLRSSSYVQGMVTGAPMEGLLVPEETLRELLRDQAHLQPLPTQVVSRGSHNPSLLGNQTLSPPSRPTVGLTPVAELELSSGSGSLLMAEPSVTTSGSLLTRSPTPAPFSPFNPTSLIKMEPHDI
Chain of ETV1 (P50549 whole entry): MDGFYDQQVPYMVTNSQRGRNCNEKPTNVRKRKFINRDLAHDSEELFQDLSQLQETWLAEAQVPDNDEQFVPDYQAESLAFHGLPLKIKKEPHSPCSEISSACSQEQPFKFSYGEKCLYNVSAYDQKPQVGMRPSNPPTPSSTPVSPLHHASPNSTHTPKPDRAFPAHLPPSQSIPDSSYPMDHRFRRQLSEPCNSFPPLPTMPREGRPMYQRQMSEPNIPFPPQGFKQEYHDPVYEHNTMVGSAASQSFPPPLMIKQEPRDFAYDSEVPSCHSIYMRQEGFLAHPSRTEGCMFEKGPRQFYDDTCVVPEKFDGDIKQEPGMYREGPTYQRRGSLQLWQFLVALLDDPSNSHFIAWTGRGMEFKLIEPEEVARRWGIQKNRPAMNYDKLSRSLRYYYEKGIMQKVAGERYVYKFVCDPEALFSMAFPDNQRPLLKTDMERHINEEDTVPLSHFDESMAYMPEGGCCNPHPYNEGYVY
Chain of HSF1 (Q00613 whole entry): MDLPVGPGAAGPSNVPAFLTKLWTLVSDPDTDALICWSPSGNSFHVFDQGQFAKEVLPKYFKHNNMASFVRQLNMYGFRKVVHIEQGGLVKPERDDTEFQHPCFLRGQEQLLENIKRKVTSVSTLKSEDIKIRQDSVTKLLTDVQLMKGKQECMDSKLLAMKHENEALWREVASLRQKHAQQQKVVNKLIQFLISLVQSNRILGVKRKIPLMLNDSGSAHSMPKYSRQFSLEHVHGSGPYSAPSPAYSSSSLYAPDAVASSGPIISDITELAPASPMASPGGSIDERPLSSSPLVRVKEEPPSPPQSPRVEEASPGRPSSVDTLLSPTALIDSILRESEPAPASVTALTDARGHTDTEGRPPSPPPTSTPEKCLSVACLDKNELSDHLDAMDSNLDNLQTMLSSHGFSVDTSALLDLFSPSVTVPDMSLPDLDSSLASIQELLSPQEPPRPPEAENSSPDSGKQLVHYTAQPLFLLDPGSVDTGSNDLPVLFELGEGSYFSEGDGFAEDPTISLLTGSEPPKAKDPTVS
Chain of CRX (O43186 whole entry): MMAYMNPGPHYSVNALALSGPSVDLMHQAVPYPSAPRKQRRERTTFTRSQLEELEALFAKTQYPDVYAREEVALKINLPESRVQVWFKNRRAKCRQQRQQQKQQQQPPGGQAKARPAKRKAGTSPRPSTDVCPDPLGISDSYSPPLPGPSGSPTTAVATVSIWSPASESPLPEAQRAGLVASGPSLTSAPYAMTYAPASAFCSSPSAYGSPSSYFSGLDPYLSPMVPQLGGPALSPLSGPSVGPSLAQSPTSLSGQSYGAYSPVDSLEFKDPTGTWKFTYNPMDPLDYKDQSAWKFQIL

Sequence | binding signal [1] | binding signal [2] | binding signal [3] | binding signal [4] | binding signal [5] | binding signal [6] | binding signal [7] | binding signal [8] | binding signal [9] | binding signal [10] | binding signal [11] | binding signal [12] | binding signal [13] | binding signal [14] | binding signal [15] | binding signal [16] | binding signal [17]
TAAGCC | 1.15 fold enrichment (6-mer frequency, TF over GST control) | 1.12 fold enrichment (6-mer frequency, TF over GST control) | 2.07 fold enrichment (6-mer frequency, TF over GST control) | 1.15 fold enrichment (6-mer frequency, TF over GST control) | 1.19 fold enrichment (6-mer frequency, TF over GST control) | 1.15 fold enrichment (6-mer frequency, TF over GST control) | 1.09 fold enrichment (6-mer frequency, TF over GST control) | 3.55 fold enrichment (6-mer frequency, TF over GST control) | 1.14 fold enrichment (6-mer frequency, TF over GST control) | 1.15 fold enrichment (6-mer frequency, TF over GST control) | 1.2 fold enrichment (6-mer frequency, TF over GST control) | 1.15 fold enrichment (6-mer frequency, TF over GST control) | 1.12 fold enrichment (6-mer frequency, TF over GST control) | 1.1 fold enrichment (6-mer frequency, TF over GST control) | 1.03 fold enrichment (6-mer frequency, TF over GST control) | 1.12 fold enrichment (6-mer frequency, TF over GST control) | 1.03 fold enrichment (6-mer frequency, TF over GST control)
CGACGA | 1.1 fold enrichment (6-mer frequency, TF over GST control) | 1.15 fold enrichment (6-mer frequency, TF over GST control) | 1.16 fold enrichment (6-mer frequency, TF over GST control) | 1.2 fold enrichment (6-mer frequency, TF over GST control) | 1.17 fold enrichment (6-mer frequency, TF over GST control) | 1.08 fold enrichment (6-mer frequency, TF over GST control) | 1.01 fold enrichment (6-mer frequency, TF over GST control) | – | 1.07 fold enrichment (6-mer frequency, TF over GST control) | 1.12 fold enrichment (6-mer frequency, TF over GST control) | 1.13 fold enrichment (6-mer frequency, TF over GST control) | 1.13 fold enrichment (6-mer frequency, TF over GST control) | 1.13 fold enrichment (6-mer frequency, TF over GST control) | 1.11 fold enrichment (6-mer frequency, TF over GST control) | 1.09 fold enrichment (6-mer frequency, TF over GST control) | 1.12 fold enrichment (6-mer frequency, TF over GST control) | 1.17 fold enrichment (6-mer frequency, TF over GST control)
